Compound activity from PubChem BioAssay.
The full list was thinned out, with hits kept by preference.
ERp5 block: blocks human ERp5 reductase activity on insulin | ERp5 insulin aggregation, absorbance 650 nm, 90 min | AID 651711 | Q15084 | inhibition, % at 9.99 µM | 0.05% of 350,000 active;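 active = mean replicate inhibition above about 25%, with every replicate also reaching it, limit read from the data, passing the limit was not always enough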
HDAC3 inh: inhibitors of human histone deacetylase 3 | O15379 | inhibition, % at 8.3 µM | recombinant HDAC3, fluorogenic peptide/trypsin coupled, fluorescence | 0.15% of 320,000 active; in the data active = inhibition above about 26%, passing the limit was not always enough
ERAP1 inh: blocks human ERAP1 aminopeptidase activity; recombinant ERAP1, Leu-AMC fluorescence, 60 min; inhibition, % at 10.7 µM; 0.15% of 340,000 active;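 active = mean replicate inhibition of at least 30%, or all replicates individually reaching that 30% level; inactive = mean below 30% and not every replicate reaching it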;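 note: 0% = neutral control wells and 100% = L-leucinethiol positive control wells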
Target sequence (Q9NZ08 whole entry, looked up): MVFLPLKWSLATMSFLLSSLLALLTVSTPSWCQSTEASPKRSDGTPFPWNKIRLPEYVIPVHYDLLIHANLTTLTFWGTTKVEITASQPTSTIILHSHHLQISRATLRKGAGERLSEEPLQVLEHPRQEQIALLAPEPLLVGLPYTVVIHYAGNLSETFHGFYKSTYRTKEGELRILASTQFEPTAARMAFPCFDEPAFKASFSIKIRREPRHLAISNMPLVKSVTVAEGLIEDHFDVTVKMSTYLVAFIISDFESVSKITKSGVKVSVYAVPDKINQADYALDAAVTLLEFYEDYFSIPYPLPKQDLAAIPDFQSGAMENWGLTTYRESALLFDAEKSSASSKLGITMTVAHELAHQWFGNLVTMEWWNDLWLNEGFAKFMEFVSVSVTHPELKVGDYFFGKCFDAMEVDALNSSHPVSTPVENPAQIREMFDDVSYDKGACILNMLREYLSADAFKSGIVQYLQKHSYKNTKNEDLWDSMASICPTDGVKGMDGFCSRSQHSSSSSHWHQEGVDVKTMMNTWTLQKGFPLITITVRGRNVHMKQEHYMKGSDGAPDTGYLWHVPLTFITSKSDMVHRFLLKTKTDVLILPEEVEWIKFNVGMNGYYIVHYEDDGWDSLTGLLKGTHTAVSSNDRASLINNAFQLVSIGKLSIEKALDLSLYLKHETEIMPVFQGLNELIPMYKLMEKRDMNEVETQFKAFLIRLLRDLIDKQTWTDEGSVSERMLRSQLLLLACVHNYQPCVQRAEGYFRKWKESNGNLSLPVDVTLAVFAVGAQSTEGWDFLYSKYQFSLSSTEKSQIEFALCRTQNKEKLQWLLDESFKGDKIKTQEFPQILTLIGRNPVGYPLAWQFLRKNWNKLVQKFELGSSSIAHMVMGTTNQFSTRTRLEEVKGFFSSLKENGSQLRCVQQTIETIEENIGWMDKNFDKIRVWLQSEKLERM
PDI turbidity: inhibitors of human protein disulfide isomerase; AID 588391; PDI insulin aggregation turbidity, A650, 90 min; inhibition, % at 10 µM; 0.052% of 350,000 active; P07237;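 active = mean inhibition across replicates of 30% or more, whatever share of single replicates reach that level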
SIRT5 inh: sirtuin-5 (human) deacylase inhibition. Q9NXA8. Purified SirT5, succinyl-peptide AMC, trypsin-coupled fluorescence. inhibition, % at 15 µM. 1.1% of 330,000 active; in the data active = inhibition above about 15%
* hit, by the source's call; x = no result shown.

SMILES	ERp5 block	HDAC3 inh	ERAP1 inh	PDI turbidity	SIRT5 inh
O=C(NC1CCCC1)N[C@@H]1CC[C@H](CC(=O)N2CCOCC2)O[C@H]1CO	1.9	x	-0.5	x	24.9*
O=C(Nc1cccc(F)c1)N1CC(=O)N2[C@H](C1)[C@@H](c1ccc(-c3cccc(F)c3)cc1)[C@@H]2CO	5.1	x	2.4	x	15.9*
CC(C)[C@H](NC(=O)[C@H](CCCN=C(N)N)NC(=O)NC(Cc1ccccc1)C(=O)O)C(=O)NC(C=O)CCCN=C(N)N (stereo partly drawn)	1.0	83.8*	35.4*	1.6	46.4*
CCNC(=O)C[C@H]1CC[C@H]2[C@@H](COc3ccc(NC(=O)Nc4ccccc4Cl)cc3C(=O)N2C)O1	6.4	x	-1.4	x	-3.4
Cc1cc(C(=O)Nc2ccc3c(c2)C(=O)N(C)[C@H]2CC[C@@H](CC(=O)NCC(F)(F)F)O[C@H]2CO3)no1	5.5	x	-1.3	x	5.0
Cc1ccc(NC(=O)C2CCCN(S(=O)(=O)c3cccnc3)C2)cc1C (stereo not drawn)	-1.3	-0.3	0.3	-2.5	18.0*
CCC(=O)N1CC2(C1)CN(Cc1ccccc1Cl)[C@@H](CO)c1c2c2ccc(OC)cc2n1C	-2.2	x	-0.1	x	x
COc1ccc(NC(=O)Nc2ccc3c(c2)[C@@H]2C[C@H](CC(=O)NCc4ccccc4F)O[C@@H](CO)[C@@H]2O3)cc1	19.4	x	1.4	x	-3.3
COc1ccc(NC(=O)Nc2ccc3c(c2)C(=O)N([C@@H](C)CO)C[C@@H](C)[C@H](CN(C)C(=O)Nc2cccc4ccccc24)OCCCC[C@H](C)O3)cc1	0.8	x	-3.3	x	20.4*
C[C@@H]1CN([C@H](C)CO)C(=O)c2cc(NS(C)(=O)=O)ccc2O[C@@H]1CN(C)Cc1ccccc1	1.6	x	-1.1	x	-4.1
C[C@@H]1CCCCO[C@H](CN(C)C(=O)Nc2ccc(F)cc2)[C@@H](C)CN([C@H](C)CO)C(=O)c2cc(NC(=O)Nc3ccc(F)cc3)ccc2O1	-12.3	x	3.9	x	27.1*
COc1ccc(CN(C)C[C@@H]2Oc3ccc(NC(=O)CCN4CCOCC4)cc3C(=O)N([C@H](C)CO)C[C@@H]2C)cc1	1.4	x	-0.5	x	-0.3
C[C@H]1CCCCO[C@@H](CN(C)C(=O)CCC(F)(F)F)[C@@H](C)CN([C@@H](C)CO)C(=O)c2cc(NC(=O)C3CCCCC3)ccc2O1	-1.5	x	-1.2	x	5.7
COc1ccc(S(=O)(=O)N2CCC3(CC2)CN(C(=O)c2cccnc2)[C@@H](CO)c2c3c3ccc(OC)cc3n2C)cc1	-10.6	x	1.0	x	20.6*
Cc1nc2cc(C(=O)N3CCc4ccccc43)ccc2n1-c1ccc(F)c(F)c1	0.0	-2.0	0.1	3.3	16.0*
COCC(=O)N(C)C[C@H]1Oc2cc(C#CC(C)(C)O)ccc2S(=O)(=O)N([C@@H](C)CO)C[C@@H]1C	47.2*	x	1.1	x	-3.5
Cc1ccc(-c2nc3c(Cl)cc(C(F)(F)F)cn3c2Cc2cccc(F)c2)cc1	-1.1	x	3.2	x	22.4*
COCCN(C(=O)CSc1ncn[nH]1)c1c(N)n(Cc2ccccc2)c(=O)[nH]c1=O	-6.0	-10.7	57.0*	-0.9	-1.9
COc1ccc(NC(=S)Nc2cccc(Cl)c2)cc1OC	-5.0	1.5	-1.4	0.8	112.3*
O=C(CC(=O)NCc1ccc(Cl)cc1)NCc1ccccc1	1.3	1.2	-2.5	-1.1	-2.7
C=CCOC(=O)[C@H]1[C@@H]2C(=O)O[C@@H](c3ccccc3)[C@@H](c3ccccc3)N2[C@@H](c2ccc(OCCOC(=O)[C@@H]3C[C@@H]4C(=O)N[C@@H](Cc5ccccc5)C(=O)N4[C@@H]3c3ccc(O)cc3)cc2)[C@]12C(=O)Nc1ccc(I)cc12	-0.1	x	3.3	x	-2.6
Cc1noc(C)c1S(=O)(=O)Nc1ccc2c(c1)C(=O)N([C@@H](C)CO)C[C@@H](C)[C@H](CN(C)Cc1ccc(Cl)c(Cl)c1)OCCCC[C@@H](C)O2	-1.2	x	0.1	x	20.1*
COc1cccc(C(=O)Nc2ccc3c(c2)C(=O)N(C)C[C@H](OC)[C@H](C)CN(CCc2ccccc2)[C@@H](C)CO3)c1	6.7	x	x	x	12.6
COc1ccc(S(=O)(=O)N(C)C[C@H]2OCCCC[C@@H](C)Oc3ccc(NS(=O)(=O)c4ccc(C)cc4)cc3C(=O)N([C@H](C)CO)C[C@@H]2C)cc1	-10.8	x	-0.4	x	5.3
C=CC[C@@H](CC(=O)N[C@H](CO)Cc1ccccc1)C(=O)N[C@@H](COC(=O)[C@@H](CC=C)CC(=O)OC(C)(C)C)Cc1ccccc1	2.7	17.5	-2.5	3.2	18.3*
SMILES	ERp5 block	HDAC3 inh	ERAP1 inh	PDI turbidity	SIRT5 inh
C[C@H]1CN([C@@H](C)CO)C(=O)c2cccc(NC(=O)c3nc4ccccc4s3)c2O[C@H]1CN(C)Cc1ccc(C(F)(F)F)cc1	0.8	x	-2.0	x	27.0*
CC1=Nc2cc(C(=O)NCC3CCCO3)ccc2Sc2ccc(Br)cc21 (stereo not drawn)	-0.2	1.2	1.3	-1.3	-3.3
CC(C)Oc1ccc(C(=O)NCCCNC(=O)c2ccccn2)cc1	-1.0	-5.3	-6.1	-63.1	16.6*
O=C(C[C@@H]1CC[C@H]2[C@@H](COC[C@@H](O)CN2S(=O)(=O)c2ccc(Cl)cc2)O1)NCCN1CCCCC1	-0.7	x	-0.5	x	0.2
CCCc1cc(N2CCOCC2)n2ncc(-c3ccccc3)c2n1	-4.4	-7.5	4.3	-2.6	-11.8
CC(C)C(=O)Nc1ccc2c(c1)C(=O)N(C)[C@@H]1CC[C@@H](CC(=O)NCC3CC3)O[C@H]1CO2	-0.4	x	1.8	x	2.5
CC(C)(C)c1ccc(CCC2OCC(C[N+]3(C)CCOCC3)O2)cc1 (stereo not drawn)	-2.8	2.6	104.3*	-1.6	-3.6
COc1ccc(C(=O)O/N=C(/c2ccccc2)c2ccncc2)cc1OC	0.6	4.7	2.2	11.7	2.9
S=c1[nH]nc(NCCCN2CCOCC2)s1	-6.1	4.2	86.5*	-4.0	0.5
Cc1nc(-c2ccc3c(c2)OCCCO3)cs1	x	40.8*	1.8	3.6	-6.7
Cc1nc(-c2ccc3c(c2)OCO3)cs1	x	-1.7	x	0.0	x
C[C@H](CO)N1C[C@H](C)[C@H](CN(C)CC2CC2)Oc2ccc(NS(=O)(=O)c3ccc(F)cc3)cc2CC1=O	-4.6	x	-2.1	x	11.9
COc1cccc(S(=O)(=O)N(C)C[C@@H]2Oc3cc(C4=CCCC4)ccc3S(=O)(=O)N([C@H](C)CO)C[C@H]2C)c1	0.5	x	1.2	x	23.0*
O=C(C[C@H]1C[C@H]2c3cc(NC(=O)Nc4ccc(C(F)(F)F)cc4)ccc3O[C@H]2[C@H](CO)O1)NCc1ccc2c(c1)OCO2	-0.8	x	-2.2	x	7.4
Cc1noc(C)c1NC(=O)N(C)C[C@@H]1OCCCC[C@H](C)Oc2ccc(NC(=O)Nc3ccc(C(F)(F)F)cc3)cc2C(=O)N([C@@H](C)CO)C[C@H]1C	-3.3	x	-2.4	x	-0.9
CC(C)NC(=O)Nc1ccc2c(c1)C(=O)N([C@@H](C)CO)C[C@@H](C)[C@H](CN(C)Cc1ccc(C(F)(F)F)cc1)OCCCC[C@@H](C)O2	1.3	x	-0.2	x	16.9*
C[C@H]1CN([C@@H](C)CO)C(=O)Cc2cc(NC(=O)CCN3CCOCC3)ccc2O[C@H]1CN(C)CC1CCCCC1	2.0	x	-0.6	x	20.3*
CO[C@H]1CN(C)C(=O)c2cc(NC(=O)C3CCOCC3)ccc2OC[C@@H](C)N(Cc2nccs2)C[C@H]1C	-0.4	x	-0.3	x	-1.0
O=C(O)c1cccc(-n2cccc2/C=C2/NC(=O)N(c3ccc(Cl)cc3)C2=O)c1	19.1	x	-2.2	3.2	43.9*
COc1cc2c(cc1OC)C(c1ccc(Cl)cc1)CC(=O)N2 (stereo not drawn)	3.2	-4.6	-0.2	4.6	17.2*
